# Measurements taken from PubChem BioAssay AID504850 (National Center for Advancing Translational Sciences (NCATS), 2011).
# In all, about 2,300 compounds went through this assay and about 1,200 (52%) were called active. Not shown: some 34% with an inconclusive outcome. The call rests on the fitted dose curve; in most records, active means well fitted inhibition curve with a large enough effect; inconclusive means small, poorly fitted or top-dose-only effect, or effect the other way; inactive means no such curve, though single readings can be large or run the other way. So high a share suggests a set chosen from earlier hits. Some of the results follow.
# Assay: Confirmation screen for delayed death inhibitors of the malarial parasite plastid, 48 hour incubation; further: nearly all actives have a fitted effect of over 65% in size
# Conditions: P. falciparum-infected erythrocytes, luciferase growth; series mostly up to 28.7 µM
# Source text: The goal of this screen is to discover new antimalarial compounds that act by inhibiting the development of the apicoplast in the malarial parasite Plasmodium falciparum. The biochemical processes that make this organelle essential for erythrocytic stage parasites are not well understood. However, antibiotics, such as azithromycin and tetracycline, which target the apicoplast translational machinery, have a potent antimalarial effect. […] We have developed a cell-based assay that measures parasite growth based on the expression of an integrated copy of a firefly luciferase reporter. To detect small molecules that cause this "delayed death phenotype, erythrocytes infected with the luciferase-expressing parasites were incubated with compounds for either one or two generations, corresponding to 48 and 96 hours, respectively. Compounds that inhibit parasite growth in the second generation, but not the first, should be enriched in antimalarials that target the apicoplast. Growth inhibition is detected by a decrease in luciferase activity. MLPCN Grant: R21 NS059500 Assay Provider: David Fidock and Eric Ekland, Columbia University Keywords: NIH Roadmap, MLPCN, MLI, MLSMR, qHTS, NCGC, qHTS, malaria, luciferase, viability
# Four microliters of culture medium (RPMI 1640 with 0.5% w/v Albumax (GIBCO), 24 mM sodium bicarbonate and 10 ug/mL gentamycin) were dispensed by a Multi-drop Combi into white solid 1536-well plates (Grenier) and 23 nL compound was added by a pin tool. Four microliters of infected erythrocytes (2% hematocrit, 0.1% parasitemia final concentration) in culture medium were dispensed and the plates incubated for 48 hours at 37 C in 5% CO2. Two microliters of luciferase detection reagent was added and luminescence was detected by a ViewLux (PerkinElmer) reader.
# Potency means the concentration at half of the fitted maximal effect.
row,Structure (SMILES),Potency
1,CC(C)C(=O)NCCSc1c[nH]c2ccccc12,inactive
2,COc1cccc(NC(=O)[C@H](Cc2c[nH]c3ccccc23)NC(=O)[C@@H]2Cc3ccccc3CN2)c1,14.1 µM (active)
3,O=C(Nc1ccc(O)cc1)C1CC=CCC1 (stereo unspecified),7.94 µM (active)
4,Cc1sc2nc[nH]c(=O)c2c1-c1ccc(Cl)cc1,inactive
5,CCCN1C(=O)c2ccccc2NC1c1ccc(OC)cc1O (stereo unspecified),12.6 µM (active)
6,COc1ccc(CCNC(=O)c2cc3c(=O)n4cccc(C)c4nc3n(Cc3ccco3)c2=N)cc1OC,12.6 µM (active)
7,COc1ccc2c(c1OC)C(=O)OC2Nc1nc(-c2ccccc2)cs1 (stereo unspecified),10 µM (active)
8,Cc1ccc(Nc2nc(=O)c3cccnc3s2)c(Br)c1,inactive
9,COc1ccc(NS(=O)(=O)c2cc(OCC(N)=O)c(C)cc2Cl)cc1,7.08 µM (active)
10,COc1ccc(N(C)S(=O)(=O)c2cccc(C(=O)NCc3ccc(C)cc3)c2)cc1,12.6 µM (active)
11,Cc1cccc(N2CCN(C3=NC(=O)C(Cc4ccccc4)S3)CC2)c1 (stereo unspecified),1.78 µM (active)
12,O=C(Nc1ccc(F)cc1)c1ccc(CN2CCc3ccccc3C2)cc1,12.6 µM (active)
13,c1ccc(SCc2cn(C[C@H]3CC[C@@H]([C@@H]4CC[C@H](Cn5cc(CSc6ccccc6)nn5)O4)O3)nn2)cc1,14.1 µM (active)
14,O=S(=O)(c1cccs1)N1CCN(c2ccnc3cc(Cl)ccc23)CC1,5.01 µM (active)
15,CN1C(=O)C(C)(C)c2cc(S(=O)(=O)NCC3CCC(C(=O)NCc4ccc(F)cc4)CC3)ccc21 (stereo unspecified),15.8 µM (active)
16,Cc1ccc(OCC(=O)NNc2c3ccccc3nc3ccccc23)cc1,10 µM (active)
17,COc1cccc(/C=C2\SC(=O)N(CCC(=O)NC3CCS(=O)(=O)C3)C2=O)c1 (stereo unspecified),inactive
18,CCC(=O)N1CCc2cc(S(=O)(=O)N3CCN(c4cc(Cl)ccc4C)CC3)ccc21,inactive
19,O=C(NCc1ccc2c(c1)OCO2)c1nc(S(=O)(=O)Cc2ccccc2F)ncc1Cl,inactive

row,Structure (SMILES),Potency
1,CCn1c(=O)n(CC)c2cc(N3CCCC3)c(NC(=O)c3ccc(C)cc3)cc21,11.2 µM (active)
2,COc1ccc(CCNC(=O)C(=O)NCC2OCCN2S(=O)(=O)c2ccc3c(c2)OCCO3)cc1OC (stereo unspecified),11.2 µM (active)
3,CCOc1ccc(CCNC(=O)CCCn2nc(C)c3c(C)n(-c4ccccc4)nc3c2=O)cc1,11.2 µM (active)
4,O=C1Nc2ccccc2/C1=C/C(=O)c1cccs1,inactive
5,COc1nc(NC(=O)c2ccc(F)cc2)nc(OC)c1-c1ccccc1,12.6 µM (active)
6,COC(=O)C1=C(C)NC2=C(C(=O)CC(c3cccs3)C2)C1c1ccsc1 (stereo unspecified),14.1 µM (active)
7,COc1ccc(CCNC(=O)/C(=C/c2cccnc2)NC(=O)c2ccccc2)cc1OC,12.6 µM (active)
8,COc1cccc(NC(=O)c2ccc3c(c2)C(=O)N(CC2CCCO2)C3=O)c1 (stereo unspecified),inactive
9,CCOC(=O)c1c(S(=O)(=O)NCC(=O)N2CCN(c3ccccc3OC)CC2)c(C)n(C)c1C,12.6 µM (active)
10,O=C(CNC(=O)c1cccc(F)c1)N/N=C/c1ccc([N+](=O)[O-])s1,11.2 µM (active)
11,CC[n+]1ccccc1/C=C/c1ccc(N(C)C)cc1,2.24 µM (active)
12,Cc1c(Cl)ccc2c(C(=O)O)cc(-c3ccccc3)nc12,inactive
13,O=C(N/N=C/C(Cl)=C\c1ccccc1)c1cccs1,5.01 µM (active)
14,COC(=O)c1c(-c2ccccc2)csc1NC(=O)c1c(-c2ccccc2)noc1C,14.1 µM (active)
15,Cc1ccc(S(=O)(=O)N(CC(=O)NCc2ccco2)c2ccccc2C)cc1,12.6 µM (active)
16,CCC1CN(C(=O)N2CCC(C(=O)NCc3cccc(OC)c3OC)CC2)c2cc(C)ccc2O1 (stereo unspecified),12.6 µM (active)
17,Cc1c(Cc2ccccc2)c(=O)oc2cc(OC(C)C(=O)NCC3CCC(C(=O)O)CC3)c(Cl)cc12 (stereo unspecified),12.6 µM (active)
18,CCOC(=O)[C@H]1[C@H]2COc3cc(OC)ccc3[C@@H]2N2C(=O)N(c3ccc(Cl)cc3)C(=O)[C@@]12C,12.6 µM (active)
19,COc1cccc(N/C(SCc2cccc([N+](=O)[O-])c2)=C(/C#N)C(N)=O)c1,inactive

row,Structure (SMILES),Potency
1,COc1ccc(-n2c(=O)/c(=C\c3cccs3)s/c2=C(/C#N)C(=O)N2CCN(C)CC2)cc1,inactive
2,COc1cc2c(cc1NC(=O)c1ccc(C(C)(C)C)cc1)CCCC2,11.2 µM (active)
3,N#Cc1ccc(Oc2ccc(-c3nc4ccccc4nc3-c3ccccc3)cc2)cc1C#N,11.2 µM (active)
4,CCCCNC(=O)c1onc(CSc2ccccc2C)c1C(=O)O,inactive
5,CC1=Nc2cc(C(=O)N3CCCC3)ccc2Sc2ccc(C)cc21,5.62 µM (active)
6,CCCC(=O)NC(c1ccccc1)c1c(O)ccc2ccccc12 (stereo unspecified),7.08 µM (active)
7,O=C(NC1CCCCC1)N1CCN(c2ccc([N+](=O)[O-])cc2)CC1,11.2 µM (active)
8,CC(C)N1CCc2c(sc(NC(=S)NC(=O)c3ccccc3)c2C#N)C1,10 µM (active)
9,CSc1nnc(C)c(=O)[nH]1,inactive
10,Cc1cc(=O)n2nc(N3CCCC(C(=O)NCc4ccc(Cl)cc4)C3)sc2n1 (stereo unspecified),12.6 µM (active)
11,COc1cc(/C=C2\COC/C(=C\c3ccc(O)c(OC)c3)C2=O)ccc1O,6.31 µM (active)
12,O=C(c1ccc(Br)cc1)C(CN1CCOCC1)c1ccccc1 (stereo unspecified),7.08 µM (active)
13,Brc1ccccc1-c1nnc(COc2ncnc3c2cnn3-c2ccccc2)o1,inactive
14,Cc1cccc(-c2ccc3ncnc(NCc4cccs4)c3c2)c1,7.08 µM (active)
15,COc1cccc(S(=O)(=O)NCc2ccc(C(=O)NCc3ccccn3)cc2)c1,inactive
16,COc1ccc(C(C)(C)C)cc1NC(=O)c1[nH]c(C)c(C(C)=O)c1C,7.94 µM (active)
17,CCCCc1nc2cc(C(=O)N3CCN(c4nc(C)cnc4C)CC3)ccc2o1,12.6 µM (active)
18,Cc1ccc(S(=O)(=O)Nc2cccc3cccnc23)cc1,7.08 µM (active)
